Whole data set: some 9,900 sequences, median “r (bound/input frequency ratio)” near 0.7, cut for the highest 2% near 6.5. The list comes from a sample in which the highest values are over-represented; it also holds similar and randomly drawn sequences.
B1: ENSMUSG00000028439.233|Fam219a (ssRNA)
RNA: GGGAGUUCUACAGUCCGACGAUCGCUUCGAUAUCCGCAUGCUACACCGACAGAGUCUUUUCAUACCAGAAGGAAUUUCUUCACAGGAGUUUCUGCAAAAGACUAUGACAUCUGUGUGUCUGUGGUCUCACGAGGUACCUGGAGGUGUAUGUGCACGGACAUGGGAAGUACGUGAAGAUUUAUUUCGGGAAAAGUGGUGUGUGUGUAGCUGUACUGGGUGUCAUGUAUGCUGUUGCUUCUGCUGCUGGUCUGGUCUGAGGGAGGAAAGCUGAGGCUGUAGCUCAGUGAGAUGGUGGCUCUCCCACUCUUGCGGUCGCACUAGUGUGGAAUUCUCGGGUGUCAAGG
B2: ENSMUSG00000058297.19|Spock2|137:141;145:158;167:178;192:198;207:216;222:247 (ssRNA)
RNA: GGGAGUUCUACAGUCCGACGAUCGCUUCGAUAUCCGCAUGCUACGACGGCCUCGGCAGGCCAGGGUGCCGACGGCCAGAAAGACAGGCCAGAAGAGACCUGGACAACAGCAGGCAACUUAGCAAAUGGAUCCGGAAGUCAGUGCGGAGGACCCUGGCUCCAGUGGGGGAGGACUGGGGACACACGCUACACACAUACACACAUAUGAGAACACACACAUACAUGUGAGAUGUGACACACACAUGUGAGAACACACAUACUGAGAACACACACACACACACACACACACACAUGUGAGUCACCCCUCUUGCGGUCGCACUAGUGUGGAAUUCUCGGGUGUCAAGG
B3: ENSMUSG00000058297.21|Spock2|125:129;133:146;155:166;180:186;195:204;210:235 (ssRNA)
RNA: GGGAGUUCUACAGUCCGACGAUCGCUUCGAUAUCCGCAUGCUACAGGCCAGGGUGCCGACGGCCAGAAAGACAGGCCAGAAGAGACCUGGACAACAGCAGGCAACUUAGCAAAUGGAUCCGGAAGUCAGUGCGGAGGACCCUGGCUCCAGUGGGGGAGGACUGGGGACACACGCUACACACAUACACACAUAUGAGAACACACACAUACAUGUGAGAUGUGACACACACAUGUGAGAACACACAUACUGAGAACACACACACACACACACACACACACAUGUGAGUCACCCAAAGGUCCCUAUCUCUUGCGGUCGCACUAGUGUGGAAUUCUCGGGUGUCAAGG
B4: ENSMUSG00000058297.18|Spock2 (ssRNA)
RNA: GGGAGUUCUACAGUCCGACGAUCGCUUCGAUAUCCGCAUGCUAAGCCCUCGACGGCCUCGGCAGGCCAGGGUGCCGACGGCCAGAAAGACAGGCCAGAAGAGACCUGGACAACAGCAGGCAACUUAGCAAAUGGAUCCGGAAGUCAGUGCGGAGGACCCUGGCUCCAGUGGGGGAGGACUGGGGAGUGUGGCUUGUGUGUAUGUGUGAUAUGAGAUGUGUGUGUAUGAUGUGAGAUGUGAGUGUGUGAUGUGAGAUGUGUGUAUGUGAGAUGUGUGUGUGUGUGUGUGUGUGUGUGAUGUGAGCUCUUGCGGUCGCACUAGUGUGGAAUUCUCGGGUGUCAAGG
B5: ENSMUSG00000058297.19|Spock2 (ssRNA)
RNA: GGGAGUUCUACAGUCCGACGAUCGCUUCGAUAUCCGCAUGCUACGACGGCCUCGGCAGGCCAGGGUGCCGACGGCCAGAAAGACAGGCCAGAAGAGACCUGGACAACAGCAGGCAACUUAGCAAAUGGAUCCGGAAGUCAGUGCGGAGGACCCUGGCUCCAGUGGGGGAGGACUGGGGAGUGUGGCUUGUGUGUAUGUGUGAUAUGAGAUGUGUGUGUAUGAUGUGAGAUGUGAGUGUGUGAUGUGAGAUGUGUGUAUGUGAGAUGUGUGUGUGUGUGUGUGUGUGUGUGAUGUGAGUCACCCCUCUUGCGGUCGCACUAGUGUGGAAUUCUCGGGUGUCAAGG
B6: ENSMUSG00000058297.20|Spock2|131:135;139:152;161:172;186:192;201:210;216:241 (ssRNA)
RNA: GGGAGUUCUACAGUCCGACGAUCGCUUCGAUAUCCGCAUGCUACCUCGGCAGGCCAGGGUGCCGACGGCCAGAAAGACAGGCCAGAAGAGACCUGGACAACAGCAGGCAACUUAGCAAAUGGAUCCGGAAGUCAGUGCGGAGGACCCUGGCUCCAGUGGGGGAGGACUGGGGACACACGCUACACACAUACACACAUAUGAGAACACACACAUACAUGUGAGAUGUGACACACACAUGUGAGAACACACAUACUGAGAACACACACACACACACACACACACACAUGUGAGUCACCCAAAGGUCUCUUGCGGUCGCACUAGUGUGGAAUUCUCGGGUGUCAAGG
B7: ENSMUSG00000058297.22|Spock2 (ssRNA)
RNA: GGGAGUUCUACAGUCCGACGAUCGCUUCGAUAUCCGCAUGCUAAGGGUGCCGACGGCCAGAAAGACAGGCCAGAAGAGACCUGGACAACAGCAGGCAACUUAGCAAAUGGAUCCGGAAGUCAGUGCGGAGGACCCUGGCUCCAGUGGGGGAGGACUGGGGAGUGUGGCUUGUGUGUAUGUGUGAUAUGAGAUGUGUGUGUAUGAUGUGAGAUGUGAGUGUGUGAUGUGAGAUGUGUGUAUGUGAGAUGUGUGUGUGUGUGUGUGUGUGUGUGAUGUGAGUCACCCAAAGGUCCCUAUGUUAUUCUCUUGCGGUCGCACUAGUGUGGAAUUCUCGGGUGUCAAGG
B8: ENSMUSG00000058297.21|Spock2 (ssRNA)
RNA: GGGAGUUCUACAGUCCGACGAUCGCUUCGAUAUCCGCAUGCUACAGGCCAGGGUGCCGACGGCCAGAAAGACAGGCCAGAAGAGACCUGGACAACAGCAGGCAACUUAGCAAAUGGAUCCGGAAGUCAGUGCGGAGGACCCUGGCUCCAGUGGGGGAGGACUGGGGAGUGUGGCUUGUGUGUAUGUGUGAUAUGAGAUGUGUGUGUAUGAUGUGAGAUGUGAGUGUGUGAUGUGAGAUGUGUGUAUGUGAGAUGUGUGUGUGUGUGUGUGUGUGUGUGAUGUGAGUCACCCAAAGGUCCCUAUCUCUUGCGGUCGCACUAGUGUGGAAUUCUCGGGUGUCAAGG
B9: ENSMUSG00000058297.5|Spock2|221:225;229:242;251:259 (ssRNA)
RNA: GGGAGUUCUACAGUCCGACGAUCGCUUCGAUAUCCGCAUGCUAAGAAGAGGCAGGGGAGGAGGCCGAGGAGGAGGAGGGUGAGGCGGGUGAGGCAGAUGAUGGAGGCUACAUCUGGUAGAUAGCCCUCGACGGCCUCGGCAGGCCAGGGUGCCGACGGCCAGAAAGACAGGCCAGAAGAGACCUGGACAACAGCAGGCAACUUAGCAAAUGGAUCCGGAAGUCAGUGCGGAGGACCCUGGCUCCAGUGGGGGAGGACUGGGGACACACGCUACACACAUACACACAUAUGAGAACACACACAACUCUUGCGGUCGCACUAGUGUGGAAUUCUCGGGUGUCAAGG
B10: ENSMUSG00000058297.18|Spock2|143:147;151:164;173:184;198:204;213:222;228:253 (ssRNA)
RNA: GGGAGUUCUACAGUCCGACGAUCGCUUCGAUAUCCGCAUGCUAAGCCCUCGACGGCCUCGGCAGGCCAGGGUGCCGACGGCCAGAAAGACAGGCCAGAAGAGACCUGGACAACAGCAGGCAACUUAGCAAAUGGAUCCGGAAGUCAGUGCGGAGGACCCUGGCUCCAGUGGGGGAGGACUGGGGACACACGCUACACACAUACACACAUAUGAGAACACACACAUACAUGUGAGAUGUGACACACACAUGUGAGAACACACAUACUGAGAACACACACACACACACACACACACACAUGUGAGCUCUUGCGGUCGCACUAGUGUGGAAUUCUCGGGUGUCAAGG
B11: ENSMUSG00000058297.20|Spock2 (ssRNA)
RNA: GGGAGUUCUACAGUCCGACGAUCGCUUCGAUAUCCGCAUGCUACCUCGGCAGGCCAGGGUGCCGACGGCCAGAAAGACAGGCCAGAAGAGACCUGGACAACAGCAGGCAACUUAGCAAAUGGAUCCGGAAGUCAGUGCGGAGGACCCUGGCUCCAGUGGGGGAGGACUGGGGAGUGUGGCUUGUGUGUAUGUGUGAUAUGAGAUGUGUGUGUAUGAUGUGAGAUGUGAGUGUGUGAUGUGAGAUGUGUGUAUGUGAGAUGUGUGUGUGUGUGUGUGUGUGUGUGAUGUGAGUCACCCAAAGGUCUCUUGCGGUCGCACUAGUGUGGAAUUCUCGGGUGUCAAGG

Target: TDP-43 (Homo sapiens, UniProt Q13148 1-414)
Sequence (Q13148 whole entry): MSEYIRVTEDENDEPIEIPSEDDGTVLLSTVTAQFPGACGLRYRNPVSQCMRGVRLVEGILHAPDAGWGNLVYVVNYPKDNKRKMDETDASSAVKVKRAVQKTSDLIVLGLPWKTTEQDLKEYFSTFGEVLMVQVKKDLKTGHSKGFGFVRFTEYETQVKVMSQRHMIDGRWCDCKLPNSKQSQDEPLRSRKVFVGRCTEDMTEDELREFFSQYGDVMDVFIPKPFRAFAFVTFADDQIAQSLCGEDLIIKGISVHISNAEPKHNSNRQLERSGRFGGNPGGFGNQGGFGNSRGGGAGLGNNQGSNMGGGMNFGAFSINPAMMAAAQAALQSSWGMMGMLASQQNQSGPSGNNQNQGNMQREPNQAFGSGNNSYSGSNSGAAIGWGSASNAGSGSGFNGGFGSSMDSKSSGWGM
Assay: RNA Bind-n-Seq with designed 260-mer pool; 25 mM Tris-HCl, 150 mM KCl, 3 mM MgCl2, BSA (printed 500 mg/mL), 20 units/mL SUPERase IN; pH not stated; 500 nM RNA pool, 1 h, 4 C; TDP-43 5, 50, 500 nM; high values mean tight binding
Details: protein: recombinant; tags: SBP (GST cleaved off with PreScission; pGEX-GST-SBP)
Procedure, shortened: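 Binding (R) is the ratio of each oligo's mapped-read-normalized abundance in the bound fraction to its abundance in the input. To obtain it, SBP-tagged recombinant TDP-43 (5, 50 or 500 nM) on streptavidin beads was incubated with 500 nM of an in vitro-transcribed 260-nt 3′ UTR oligo pool for 1 h at 4 °C in 25 mM Tris-HCl, 150 mM KCl, 3 mM MgCl2, BSA and SUPERase IN. The RNA retained after washing was released with biotin, then reverse transcribed, amplified by PCR and sequenced.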

Going from B1 to B2, the binding signal falls from 3.93 R (bound/input frequency ratio) to 3.73 R (bound/input frequency ratio).

Compared with B3, B4 is higher in binding signal: 2.78 R (bound/input frequency ratio) for the first, 7.4 R (bound/input frequency ratio) for the second.

Going from B5 to B6, the binding signal falls from 6.67 R (bound/input frequency ratio) to 1.82 R (bound/input frequency ratio).

Compared with B7, B8 is higher in binding signal: 5.79 R (bound/input frequency ratio) for the first, 6.78 R (bound/input frequency ratio) for the second.

Compared with B9, B10 is higher in binding signal: 2.97 R (bound/input frequency ratio) for the first, 3.16 R (bound/input frequency ratio) for the second.

In the case of B11, the binding signal is reported as 8.16 R (bound/input frequency ratio).

Source: article PMC12864922, “TDP-43 directly inhibits mRNA accumulation in neurites through modulation of mRNA stability”
